{
  "source": "PubChem BioAssay (Tox21)",
  "note": "“And” between values parts separate entries of the source, which are not always exact repeats. Equal entries are not always repeated. Records with an inconclusive call do not appear. Entries that show only a call come without a potency. A structure can be active in one record and inactive in another. The source made the active and inactive calls. Calls come from the whole dose curve; as a rule, active = well fitted activation curve with a large enough effect in the repeat runs; inconclusive = weak or mixed curves; inactive = flat fitted curve, though single readings scatter. Potency is the fitted concentration of half-maximal effect.",
  "data": [
    {"experiment": "A CellTox Green Cytotoxicity Assay to monitor cytotoxicity in HepG2 cells - 24 hour (AID 1224878); note: nearly all actives have a fitted effect of over 45% in size", "conditions": "CellTox Green fluorescence; series mostly up to 76.8 µM", "summary_of_the_method": "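Cytotoxicity was tracked as dead-cell DNA fluorescence in HepG2 cells treated with test compounds at 37 C; each time-point value comes from one kinetic series spanning 0, 8, 16, 24, 32 and 40 h.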", "values": [
      {"smiles": "COC(=O)CCCCC(=O)OC", "Potency": "inactive"},
      {"smiles": "O=C(NCC1CCCCN1)c1cc(OCC(F)(F)F)ccc1OCC(F)(F)F", "note": "(stereo not drawn)", "Potency": "inactive"},
      {"smiles": "CCCCCNCCCCC", "Potency": "inactive"},
      {"smiles": "OB(O)O", "Potency": "inactive"},
      {"smiles": "C=C(C)CC(C)(C)C", "Potency": "inactive"},
      {"smiles": "O=[N+]([O-])c1cc(C(F)(F)F)ccc1Cl", "Potency": "inactive"},
      {"smiles": "CCCCCCC(=O)O", "Potency": "inactive"},
      {"smiles": "CC(=O)OC/C=C(\\C)CCC=C(C)C", "Potency": "inactive"},
      {"smiles": "OC[C@H]1O[C@@H](Oc2ccc(O)cc2)[C@H](O)[C@@H](O)[C@@H]1O", "Potency": "inactive"},
      {"smiles": "CC1(C)C(=O)N(Cl)C(=O)N1Cl", "Potency": "inactive"},
      {"smiles": "CC(=O)c1nccs1", "Potency": "inactive"},
      {"smiles": "COc1ccc2cc3[n+](cc2c1OC)CCc1cc2c(cc1-3)OCO2", "Potency": "inactive"},
      {"smiles": "CC(O)CNCC(C)O", "note": "(stereo not drawn)", "Potency": "inactive"},
      {"smiles": "Cc1ccccc1Cl", "Potency": "inactive"},
      {"smiles": "CO[Si](CCCNCCN)(OC)OC", "Potency": "inactive and 49 µM (active)"},
      {"smiles": "Oc1ccc(Cc2ccccc2O)cc1", "Potency": "inactive"},
      {"smiles": "CCCN(CCC)C(=O)SCC", "Potency": "inactive"},
      {"smiles": "CS(=O)(=O)c1ccc(Cl)cc1", "Potency": "inactive"},
      {"smiles": "CC[N+](CC)(CC(=O)Nc1c(C)cccc1C)Cc1ccccc1", "Potency": "inactive"},
      {"smiles": "COc1ccc([C@@H]2CC(=O)c3c(O)cc(O[C@@H]4O[C@H](CO[C@@H]5O[C@@H](C)[C@H](O)[C@@H](O)[C@H]5O)[C@@H](O)[C@H](O)[C@H]4O)cc3O2)cc1OC", "Potency": "inactive"},
      {"smiles": "C1CCCNCC1", "Potency": "inactive"},
      {"smiles": "NC(=O)NC(N)=O", "Potency": "inactive"},
      {"smiles": "O=[N+]([O-])c1ccccc1C(F)(F)F", "Potency": "inactive"},
      {"smiles": "CC(=O)OC(C)(C)C1CC=C(C)CC1", "note": "(stereo not drawn)", "Potency": "inactive"},
      {"smiles": "CCCCCCCC(=O)O", "Potency": "inactive"},
      {"smiles": "CC(COCC(C)OC(=O)c1ccccc1)OC(=O)c1ccccc1", "note": "(stereo not drawn)", "Potency": "inactive"},
      {"smiles": "Cc1ccncc1", "Potency": "inactive"},
      {"smiles": "COc1c(Cl)ccc(Cl)c1C(=O)O", "Potency": "inactive"},
      {"smiles": "CN=C(NC#N)NCCSCc1nc[nH]c1C", "Potency": "inactive"},
      {"smiles": "OCC(O)CS", "note": "(stereo not drawn)", "Potency": "inactive"},
      {"smiles": "CCOC(=O)CC(=O)OCC", "Potency": "inactive"},
      {"smiles": "COC(=O)/C=C\\C(=O)OC", "Potency": "inactive"},
      {"smiles": "CC1=CC(=O)CC(C)(C)C1", "Potency": "inactive"},
      {"smiles": "CC(=O)CC(=O)N(C)C", "Potency": "inactive"},
      {"smiles": "O=c1n(CCCN2CCN(c3cccc(Cl)c3)CC2)nc2ccccn12", "Potency": "inactive"},
      {"smiles": "N#CCC(=O)O", "Potency": "inactive"},
      {"smiles": "NC(=O)c1ncn([C@@H]2O[C@H](CO)[C@@H](O)[C@H]2O)n1", "Potency": "inactive"},
      {"smiles": "c1cnc2c(c1)ccc1cccnc12", "Potency": "inactive"}
    ]}
  ]
}
